# Compound activity: PubChem, several laboratories
# Only some compounds are listed: those with a hit (about 27% of all), similar ones and a draw of the others.
# CYP2C9 activ: human CYP2C9 activators, primary screen, biochemical, luminescence | Cytochrome P450 2C9 (Homo sapiens), P11712 | activation factor at 5 µM | recombinant CYP2C9, luciferin-H conversion; stronger effect = higher value; factor 1 = untreated enzyme, 0 = blocked | AID 1024, 2008 | 1.4% of 96,000 active;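 active = activation factor of 2 or more for CYP2C9 at a 5 µM dose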;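 also: 0 = sulfaphenazole-blocked wells and 1 = vehicle-only wells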
# Target sequence (P11712 whole entry, looked up): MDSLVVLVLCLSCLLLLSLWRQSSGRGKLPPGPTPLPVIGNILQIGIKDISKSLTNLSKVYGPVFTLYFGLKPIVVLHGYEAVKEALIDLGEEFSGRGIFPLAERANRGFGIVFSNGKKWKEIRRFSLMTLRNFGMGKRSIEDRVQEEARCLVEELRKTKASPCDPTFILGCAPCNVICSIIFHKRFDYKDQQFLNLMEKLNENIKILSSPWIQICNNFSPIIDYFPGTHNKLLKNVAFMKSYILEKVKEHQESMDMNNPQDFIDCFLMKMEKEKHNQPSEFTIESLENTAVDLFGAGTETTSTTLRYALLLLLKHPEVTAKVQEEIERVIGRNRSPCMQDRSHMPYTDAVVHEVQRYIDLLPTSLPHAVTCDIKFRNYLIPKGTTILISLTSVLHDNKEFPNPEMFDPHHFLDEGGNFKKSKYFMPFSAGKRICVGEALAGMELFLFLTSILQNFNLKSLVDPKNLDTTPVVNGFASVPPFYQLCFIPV
# CYP2C19 inhib: blockers of cytochrome P450 2C19 activity – biochemical, luminescence, ADME assay, primary screen | CYP2C19 Supersomes, luciferin-H EGE luminescence, 30 min | 21% of 96,000 active | P33261 | AID 778, 2007 | inhibition, % at 5 µM;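 active = CYP2C19 inhibition above a set limit at 5 µM in the primary screen, cut at about 50% in these data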;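 also: plate controls were negative control wells for no effect and 2.5 mM tranylcypromine positive control for full effect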
# CYP2C9 inh: blockers of cytochrome P450 2C9 activity – biochemical, luminescence, ADME assay, primary screen | P11712 | CYP2C9 Supersomes, luciferin-H conversion | inhibition, % at 5 µM | 20% of 96,000 active | AID 777, 2007;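 active = blocking of liver enzyme CYP2C9 beyond about 50% at 5 µM, limit read from the data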
# CYP2C19 activ: human CYP2C19 activators, primary screen, biochemical, luminescence | Cytochrome P450 2C19 (Homo sapiens), P33261 | recombinant CYP2C19, luciferin-H EGE luminescence; stronger effect = higher value; 0 = fully inhibited enzyme, 1 = untreated enzyme | activation factor at 5 µM | 96,000 tested, under 10 active | AID 1025, 2008;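 active = activation factor of at least 2 at 5 µM in the primary screen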;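 also: 0 = wells with 2.5 mM tranylcypromine and 1 = vehicle-only wells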
# Cav32 inh: Cav3.2 calcium influx blockers – cell-based, Fluo-4 calcium fluorescence, FDSS, MLSMR library, primary screen; Voltage-dependent T-type calcium channel subunit alpha-1H (Homo sapiens), O95180; Cav3.2-expressing cells; stronger effect = lower value; B-score at 10 µM; 4% of 100,000 active;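 active = single-dose well whose peak fluorescence ratio is a statistical outlier from its plate by either plate-standardised score or position-corrected B-score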
# An asterisk follows results filed as active; nt = no result shown.
SMILES,CYP2C9 activ,CYP2C19 inhib,CYP2C9 inh,CYP2C19 activ,Cav32 inh
CC(=O)c1c(C(C)=O)c(C)n(-c2nc(-c3ccc(C)c(C)c3)c(C)s2)c1C,1,-1,4,1,-3.1
CCOC(=O)c1ccc(NC(=O)CCS(=O)(=O)c2ccc(Br)s2)cc1,0.5,29,51*,0.7,-0.72
CCCCCn1nc(C)c2c(C)cc(=O)[nH]c21,nt,nt,nt,nt,0.15
O=C(CSc1ncn[nH]1)Nc1ccccc1Sc1ccc(Cl)cc1,0.1,98*,93*,0,-3.9
CNc1nc(OCCNC(=O)Nc2ccccc2)nc(N2CCOCC2)n1,0.3,34,65*,0.7,-0.28
O=C(NC(=S)Nc1nc(-c2ccc(Br)cc2)cs1)c1cccnc1,0.7,-11,27,1.1,-0.15
Cc1ccc(N2C(=O)c3ccccc3NC2C(C)Cc2ccc3c(c2)OCO3)cc1 (stereo not drawn),nt,nt,nt,nt,-4.3*
CCc1nc2ccccc2c(C(=O)O)c1C,0.6,48,39,0.5,-0.047
CCCCS(=O)CC(COc1ccc(Cl)cc1)OC(=O)c1ccccc1 (stereo not drawn),0.2,95*,80*,0,-3.5
COc1ccc(CCNC(=O)CCn2c(SCC#N)nc3ccccc3c2=O)cc1OC,0.4,42,60*,0.6,0.21
COCCCNC(=O)Cn1nc(-c2ccc(C)cc2)ccc1=O,0.8,0,18,1,nt
O=C(c1ccncc1)c1ccc(Br)cc1,0.4,45,62*,0.5,-2.6
CCN(CC)S(=O)(=O)c1cc(OC)c(Cl)cc1Cl,3*,97*,-204,0,-0.97
C=CCN1C(=O)C(O)=C(C(C)=O)C1c1ccccc1F (stereo not drawn),0.9,-20,15,1.2,0.8
O=C(CN1C(=O)CCS(=O)(=O)c2ccccc21)Nc1cccc(Cl)c1,nt,nt,nt,nt,1.4
CC(=O)Nc1ccc(C(=O)n2nc(C)cc2C)cc1,1.1,4,-8,1,0.52
COc1cccc(-c2cc(C(=O)Nc3c(C)nn(Cc4ccccc4C)c3C)no2)c1,0.7,5,30,0.9,-3.9*
CC(C)NC(=O)CCNS(=O)(=O)c1ccc(Br)cc1,1.8,50*,-76,0.5,-2.5
CCN(CC)S(=O)(=O)c1ccc(Br)c(OC)c1,1.9,82*,-85,0.2,-0.4
CC(Oc1ccc2c(-c3ccccc3)cc(=O)oc2c1)C(=O)O (stereo not drawn),0.3,9,74*,0.9,-0.88
O=C(OCCN1CCN(c2ncc(C(F)(F)F)cc2Cl)CC1)c1ccc(Cl)cc1,0.3,14,67*,0.9,-0.03
NC(=O)CC(O)c1cccc(Cl)c1 (stereo not drawn),1,-1,1,1,nt
C=CCN(CC=C)CC(O)Cn1c2ccccc2c2ccccc21 (stereo not drawn),0.7,73*,30,0.3,-3.4*
O=C(O)c1cc2n(n1)C(C(F)(F)F)CC(c1ccco1)N2 (stereo not drawn),0.4,5,62*,0.9,0.4
Cc1ccc(-n2nnnc2SCC(=O)Nc2ccc3c(c2)COC3=O)cc1C,1,20,-3,0.8,-0.011
SMILES,CYP2C9 activ,CYP2C19 inhib,CYP2C9 inh,CYP2C19 activ,Cav32 inh
COc1ccc(-c2cnc(SCC(=O)Nc3ccc4c(c3)OCO4)n2Cc2ccco2)cc1,0,96*,100*,0,-4.1*
CCOc1ccc(-c2nc(CSCC(=O)NC3CCCc4ccccc43)c(C)o2)cc1 (stereo not drawn),0.6,65*,37,0.3,-6.3*
COc1ccc2c(c1)NC1(O)c3ccccc3C(=O)C21O (stereo not drawn),1.5,-9,-50,1.1,0.91
O=C(Nc1ccc2c(c1)OCO2)N1CCN(c2ncc(C(F)(F)F)cc2Cl)CC1,0.8,18,23,0.8,-6.6*
O=C1CCN(S(=O)(=O)c2ccccc2)C2CCCCC12 (stereo not drawn),0.6,94*,36,0.1,1.1
CCCNC(=O)CN(CCc1ccccc1)S(C)(=O)=O,1.1,76*,-9,0.2,0.58
Cc1cccc(N(CC(=O)NCc2ccc3c(c2)OCO3)C(=O)CCC(=O)Nc2ccccn2)c1C,0.4,82*,59*,0.2,nt
c1csc(C2Nc3cccc4cccc(c34)N2)c1,0.9,43,12,0.6,-1.3
C[C@]1(C(=O)NCc2cc(F)cc(C(F)(F)F)c2)C=C[C@@H](Cc2ccccc2)N1C(=O)c1ccccc1,nt,nt,nt,nt,-2.7
Cc1ccccc1CSc1nnc(NC(=O)C2COc3ccccc3O2)s1 (stereo not drawn),0.9,10,13,0.9,-2.2
Cc1noc2ncc(C(=O)c3cc(F)ccc3O)cc12,0.5,96*,50*,0,nt
CCOc1ccc(N(CC(=O)N/N=C/c2cc([N+](=O)[O-])ccc2Cl)S(C)(=O)=O)cc1,1,7,4,0.9,0.08
CCOC(=O)c1c(NC(=O)CSc2nnc(CNC(=O)c3ccco3)n2C)sc2c1CCC2,0.3,2,70*,1,-0.54
CCn1nc(NC(=O)c2cccnc2)c2cc3ccccc3nc21,0.4,32,62*,0.7,-0.25
O=C(Cn1c(-c2ccccc2)noc1=O)Nc1ccc(N2CCCCCC2)cc1,1,-10,2,1.1,-2.6
Cc1cc2c(=O)n(NC(N)=O)c(C)nc2s1,0.9,2,9,1,0.11
CCCCSc1nc(N)c(NC(=O)c2ccco2)c(=O)[nH]1,1.1,-21,-10,1.2,-0.16
Nc1ccc2nn(-c3cccc4ccccc34)nc2c1,0.5,49,51*,0.5,-2.4
CCOc1ccccc1NC(=O)C1CCCN(S(=O)(=O)c2ccc(OC)c(C)c2)C1 (stereo not drawn),0.9,93*,5,0.1,-4.6*
CC1CC(C)CN(S(=O)(=O)c2ccc(C(=O)Nc3nnc(-c4cccs4)o3)cc2)C1 (stereo not drawn),1,-11,1,1.1,nt
Cc1ccccc1NC(=O)c1sc2nc3c(c(-c4ccco4)c2c1N)CCCC3,0.4,46,64*,0.5,-4.2*
COc1cccc(C(=O)N2CCN(CCCc3ccccc3)CC2)c1OC,0.9,8,10,0.9,0.56
NC1=NC[C@H](CC2CCCCC2)N1CCc1cc(C(F)(F)F)cc(C(F)(F)F)c1,nt,nt,nt,nt,-0.53
C=CCn1c(SCC(=O)Nc2ccccc2OC)nnc1-c1ccccn1,nt,nt,nt,nt,0.15
COc1ccc(C)cc1NC(=O)c1ccc(N(C)S(C)(=O)=O)cc1,2.5*,32,-147,0.7,-0.096
CCOc1ccc(C2OC(=O)Cc3cc(OC)c(OC)cc32)cc1 (stereo not drawn),0.7,35,26,0.6,-0.39
O=C(c1ccc2c(c1)N(Cc1ccccc1)C(=O)c1ccccc1S2)N1CCCC1,0.5,63*,49,0.4,-2.5
CCOC(=O)C1CCN(c2nc3ccccc3nc2C(C#N)C(=O)OCCOC)CC1 (stereo not drawn),0.5,66*,50,0.3,-2.6
